FPR ligand: human FPR ligand, with FPRL1 counter-screen | P21462 | FPR-expressing cells, fluorescent ligand binding, flow cytometry | inhibition, % (no concentration beside the values) | 0.74% of 24,000 active
S aureus QS inh: S. aureus quorum sensing inhibition | S. aureus RN6390 RNAIII-GFP reporter, AIP-induced, flow cytometry 3 h | 0.3% of 24,000 active | inhibition, % at 2 µM | AID 527;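 active means share of bacteria positive for the green fluorescent reporter and its mean brightness both inhibited by 50% or more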
FPRL1 binder: binds the human formylpeptide receptor-like-1 FPRL1 | P25090 | FPRL1-expressing cells, fluorescent ligand binding inhibition, flow cytometry | inhibition, % (no concentration beside the values) | 0.3% of 24,000 active | AID 441
Numbers stand for hits; 0 = inactive. Sampled rows, rich in hits. Any-hit rate of the full collection: about 1.2%. Unless noted, no stated cut-off is given here; in the data, active means inhibition above about 30%; inconclusive means no clear call, values can overlap the other calls; inactive means below that.

SMILES	FPR ligand	S aureus QS inh	FPRL1 binder
COc1ccc2cnn(-c3ccccc3)c(=O)c2c1OC	36	0	45
N#Cc1cccc(NC(=O)NCCc2c[nH]c3ccccc23)c1	0	0	0
COc1ccc(NC(=O)CNS(=O)(=O)c2cccc3nonc23)c(OC)c1	0	0	0
COc1ccc2cnn(-c3ccccc3C)c(=O)c2c1OC	0	0	0
CCOC(=O)N1CCN(c2c(NCCCN(CC)Cc3ccccc3)c(=O)c2=O)CC1	0	0	0
Cc1ccccc1-n1c(=O)cc(N2CCC3(CC2)OCCO3)[nH]c1=O	0	0	0
COCCN1Cc2cccc(C(=O)NCc3ccccn3)c2C1=O	0	0	0
CCOC(=O)N1CCN(c2cc(NCCC(=O)O)c3c4c(onc24)-c2ccccc2C3=O)CC1	32	0	61
CCCOc1ccc(C2c3c(oc4ccccc4c3=O)C(=O)N2CCCN2CCOCC2)cc1 (stereo not given)	0	0	0
CCN(c1ccccc1)S(=O)(=O)c1ccc(F)cc1C	0	0	0
COCCN1Cc2cccc(C(=O)NCc3ccc4c(c3)OCO4)c2C1=O	0	0	33
